PubChem BioAssay (NCATS)
Results filed as inconclusive are left out. Activity calls are given as the source filed them. Unless noted, the call rests on the fitted dose curve; in most records, active means well fitted cell-killing curve with a large enough effect; inconclusive means small, poorly fitted or top-dose-only effect; inactive means flat fitted curve, though single readings scatter.

target: Mitogen-activated protein kinase 10 (Mus musculus) (UniProt Q61831); assay: JNK3 AlphaScreen Assay (AID 530; active means well fitted curve in either direction with a large enough effect, not every such curve was filed as active;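 further: kinase came from lysate of stimulated human HepG2 cells; signal reports phosphorylation of biotinylated GST-cJun 1-79 at Ser73 with 10 µM ATP; on the % scale 0 is the no-effect control and ±100 the full control effect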); conditions: JNK3 lysate, c-Jun phosphorylation; series mostly up to 57.1 µM; activity change, negative = inhibition: at the top concentration
In short: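 qHTS format: compounds tested as titrations against IL-1beta/TNF-alpha-activated HepG2 lysate JNK3 with biotin-GST-cJun substrate and 10 uM ATP at room temperature. Loss of anti-phospho-cJun AlphaScreen signal indicates inhibition.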

| Structure (SMILES) | activity change, negative = inhibition |
| --- | --- |
| O=C(O)c1c(Cl)cccc1Cl | 2.45% (inactive) |
| CC(=O)CC(C)C | -2.85% (inactive) |
| NC(=O)/N=N/C(N)=O | 23.4% (inactive) |
| O=C(Cl)c1cccc([N+](=O)[O-])c1 | 14.6% (inactive) |
| CCCCC(=O)N(C)C | 11.4% (inactive) |
| CSCCC=O | 10.3% (inactive) |
| CCCCC(C=O)CC (configuration not stated) | 4.59% (inactive) |
| O=Cc1cccc(Br)c1 | 8.65% (inactive) |
| C=CCn1c(=O)n(CC=C)c(=O)n(CC=C)c1=O | 13.9% (inactive) |
| CCOc1cc(OCC)c(C(C)=O)cc1OCC | 8.47% (inactive) |
| CCC(C)=O | 16.9% (inactive) |
| O=C1OC(=O)c2c(Cl)c(Cl)c(Cl)c(Cl)c21 | 20% (inactive) |
| CC=O | -13.5% (inactive) |
| CCOc1ccccc1N | 21.5% (inactive) |
| Cc1ccc(C(C)(C)C)cc1 | 17.2% (inactive) |
| CC(N)CN (configuration not stated) | 22.2% (inactive) |
| O=C1CCC(=O)O1 | 8.84% (inactive) |
| O=[N+]([O-])c1ccc(NCCO)c(OCCO)c1 | 7.28% (inactive) |
| ClCCl | 11.8% (inactive) |
| Cc1ccc(C)o1 | 23.1% (inactive) |

| Structure (SMILES) | activity change, negative = inhibition |
| --- | --- |
| NC(=S)NNC(N)=S | -0.588% (inactive) |
| Clc1ccc(Cl)c(Cl)c1Cl | 10.8% (inactive) |
| O=C(Cl)c1ccccc1[N+](=O)[O-] | 9.68% (inactive) |
| Nc1cccc(N)c1 | 15.4% (inactive) |
| CC(C)=C1CCC(C)CC1=O (configuration not stated) | 17% (inactive) |
| Nc1ccc(F)cc1F | 17.7% (inactive) |
| COC(=O)CCC(=O)OC | -0.854% (inactive) |
| CCc1ccccc1 | -1.37% (inactive) |
| CC(=O)OCCC(C)C | 18.8% (inactive) |
| C[C@@H]1CC2(OC3C[C@@]4(C)C5=CC[C@H]6C(C)(C)C(O[C@@H]7OC[C@@H](O)[C@H](O)[C@H]7O)CC[C@@]67C[C@@]57CC[C@]4(C)C31)OC(O)C1(C)OC21 (some centres not stated) | 15.2% (inactive) |
| CC(=O)Nc1ccc(N)cc1 | -7.61% (inactive) |
| CN(C)c1cccc(O)c1 | 2.43% (inactive) |
| Nc1ccccc1S(=O)(=O)O | -8.91% (inactive) |
| C=CCOC(=O)CCCCCCCC | -8.05% (inactive) |
| CC(=O)CCc1ccccc1 | -11.3% (inactive) |
| c1ccsc1 | 3.57% (inactive) |
| NC(=O)c1ccccc1[N+](=O)[O-] | 19.6% (inactive) |
| O=C(O)/C=C/C(=O)O | 6.57% (inactive) |
| O=C(O)c1ccc(CO)o1 | 15.7% (inactive) |

test system: not listed separately; assay: Cell Viability - N2a (AID 540); conditions: N2a mouse neuroblastoma cell viability; activity change, negative = cytotoxicity: at 92.2 µM (top of the series);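 further: cells exposed to compound for 40 h at 37 °C; plate controls were DMSO alone for no effect and tamoxifen control for full effect; nearly all actives have a fitted effect of over 45% in size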
In short: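 First, 1500 N2a cells per well incubate 5 hr at 37 °C; next, compounds are added and incubated 40 hr at 37 °C; finally CellTiter-Glo is added and luminescence read after 20 min, with AC50 derived by Hill modeling.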

| Structure (SMILES) | activity change, negative = cytotoxicity |
| --- | --- |
| O=C(O)c1c(Cl)cccc1Cl | -6.78% (inactive) |
| CC(=O)CC(C)C | -14.8% (inactive) |
| NC(=O)/N=N/C(N)=O | 10.3% (inactive) |
| O=C(Cl)c1cccc([N+](=O)[O-])c1 | 5.21% (inactive) |
| CCCCC(=O)N(C)C | -2.03% (inactive) |
| CSCCC=O | -17.9% (inactive) |
| CCCCC(C=O)CC (configuration not stated) | 2.46% (inactive) |
| O=Cc1cccc(Br)c1 | 0.0642% (inactive) |
| C=CCn1c(=O)n(CC=C)c(=O)n(CC=C)c1=O | 0.0467% (inactive) |
| CCOc1cc(OCC)c(C(C)=O)cc1OCC | -7.23% (inactive) |
| CCC(C)=O | -16.1% (inactive) |
| O=C1OC(=O)c2c(Cl)c(Cl)c(Cl)c(Cl)c21 | 4.39% (inactive) |
| CC=O | 1.14% (inactive) |
| CCOc1ccccc1N | 1.87% (inactive) |
| Cc1ccc(C(C)(C)C)cc1 | -7.24% (inactive) |
| CC(N)CN (configuration not stated) | 3.26% (inactive) |
| O=C1CCC(=O)O1 | 2.23% (inactive) |
| O=[N+]([O-])c1ccc(NCCO)c(OCCO)c1 | -0.601% (inactive) |
| ClCCl | -5.52% (inactive) |
| Cc1ccc(C)o1 | -9.8% (inactive) |

| Structure (SMILES) | activity change, negative = cytotoxicity |
| --- | --- |
| NC(=S)NNC(N)=S | 4.33% (inactive) |
| Clc1ccc(Cl)c(Cl)c1Cl | -2.29% (inactive) |
| O=C(Cl)c1ccccc1[N+](=O)[O-] | 0.882% (inactive) |
| Nc1cccc(N)c1 | -0.534% (inactive) |
| CC(C)=C1CCC(C)CC1=O (configuration not stated) | -3.2% (inactive) |
| Nc1ccc(F)cc1F | -8.92% (inactive) |
| COC(=O)CCC(=O)OC | -1.63% (inactive) |
| CCc1ccccc1 | -7.66% (inactive) |
| CC(=O)OCCC(C)C | -1.72% (inactive) |
| C[C@@H]1CC2(OC3C[C@@]4(C)C5=CC[C@H]6C(C)(C)C(O[C@@H]7OC[C@@H](O)[C@H](O)[C@H]7O)CC[C@@]67C[C@@]57CC[C@]4(C)C31)OC(O)C1(C)OC21 (some centres not stated) | -8.85% (inactive) |
| CC(=O)Nc1ccc(N)cc1 | 4.55% (inactive) |
| CN(C)c1cccc(O)c1 | -1.51% (inactive) |
| Nc1ccccc1S(=O)(=O)O | 4.97% (inactive) |
| C=CCOC(=O)CCCCCCCC | 9.38% (inactive) |
| CC(=O)CCc1ccccc1 | -2.11% (inactive) |
| c1ccsc1 | -9.01% (inactive) |
| NC(=O)c1ccccc1[N+](=O)[O-] | -5.05% (inactive) |
| O=C(O)/C=C/C(=O)O | 4.39% (inactive) |
| O=C(O)c1ccc(CO)o1 | -2.4% (inactive) |

test system: not listed separately; assay: Cell Viability - NIH 3T3 (AID 541); conditions: NIH 3T3 cell viability, qHTS; activity change, negative = cytotoxicity: at 92.2 µM (top of the series);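 further: cells exposed to compound for 40 hours; plate controls were DMSO alone for no effect and tamoxifen positive control for full effect; nearly all actives have a fitted effect of over 25% in size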
In short: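 AC50 values reflect concentration-dependent loss of intracellular ATP in NIH 3T3 cells after 40 hr treatment in complete culture medium, quantified by luciferase-based luminescence.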

| Structure (SMILES) | activity change, negative = cytotoxicity |
| --- | --- |
| O=C(O)c1c(Cl)cccc1Cl | -20.9% (inactive) |
| CC(=O)CC(C)C | -15.5% (inactive) |
| NC(=O)/N=N/C(N)=O | -1.43% (inactive) |
| O=C(Cl)c1cccc([N+](=O)[O-])c1 | -22.9% (inactive) |
| CCCCC(=O)N(C)C | -4.19% (inactive) |
| CSCCC=O | -12.6% (inactive) |
| CCCCC(C=O)CC (configuration not stated) | -0.958% (inactive) |
| O=Cc1cccc(Br)c1 | -5.72% (inactive) |
| C=CCn1c(=O)n(CC=C)c(=O)n(CC=C)c1=O | -18.6% (inactive) |
| CCOc1cc(OCC)c(C(C)=O)cc1OCC | -27% (inactive) |
| CCC(C)=O | -1.28% (inactive) |
| O=C1OC(=O)c2c(Cl)c(Cl)c(Cl)c(Cl)c21 | 6.56% (inactive) |
| CC=O | -0.025% (inactive) |
| CCOc1ccccc1N | 2.22% (inactive) |
| Cc1ccc(C(C)(C)C)cc1 | -22.3% (inactive) |
| CC(N)CN (configuration not stated) | -4.72% (inactive) |
| O=C1CCC(=O)O1 | 8.43% (inactive) |
| O=[N+]([O-])c1ccc(NCCO)c(OCCO)c1 | 2.92% (inactive) |
| ClCCl | 3.48% (inactive) |
| Cc1ccc(C)o1 | -6.88% (inactive) |

| Structure (SMILES) | activity change, negative = cytotoxicity |
| --- | --- |
| NC(=S)NNC(N)=S | 3.6% (inactive) |
| Clc1ccc(Cl)c(Cl)c1Cl | -7.77% (inactive) |
| O=C(Cl)c1ccccc1[N+](=O)[O-] | -2.43% (inactive) |
| Nc1cccc(N)c1 | -7.47% (inactive) |
| CC(C)=C1CCC(C)CC1=O (configuration not stated) | -10% (inactive) |
| Nc1ccc(F)cc1F | -14.7% (inactive) |
| COC(=O)CCC(=O)OC | -1.08% (inactive) |
| CCc1ccccc1 | -13% (inactive) |
| CC(=O)OCCC(C)C | -13.9% (inactive) |
| C[C@@H]1CC2(OC3C[C@@]4(C)C5=CC[C@H]6C(C)(C)C(O[C@@H]7OC[C@@H](O)[C@H](O)[C@H]7O)CC[C@@]67C[C@@]57CC[C@]4(C)C31)OC(O)C1(C)OC21 (some centres not stated) | -19.9% (inactive) |
| CC(=O)Nc1ccc(N)cc1 | 4.97% (inactive) |
| CN(C)c1cccc(O)c1 | -4.75% (inactive) |
| Nc1ccccc1S(=O)(=O)O | -1.04% (inactive) |
| C=CCOC(=O)CCCCCCCC | -11.5% (inactive) |
| CC(=O)CCc1ccccc1 | -13.3% (inactive) |
| c1ccsc1 | -12.2% (inactive) |
| NC(=O)c1ccccc1[N+](=O)[O-] | 3.76% (inactive) |
| O=C(O)/C=C/C(=O)O | -5.1% (inactive) |
| O=C(O)c1ccc(CO)o1 | -19.1% (inactive) |
